Several values for one entry are separate records, joined by “and”; a condition that tells them apart may be missing. Equal values may be shown once. The campaign covered roughly 5,500 compounds. About 2,000 (36%) were called active. Another 18% or so got no clear call; they are omitted. Cut-off read from the data, not from the text of the source: active = normalized growth mostly below about 0.91 (no sharp cut-off); inconclusive = no clear call, values can overlap the other calls; inactive = mostly above about 0.92. The list shows a part of the results.
Test: chemical genetic growth profiling, strain panel (AID 1159580);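 note: tested at 20 µM; growth read once vehicle control cultures reached saturation at 30 °C; 1 = growth at the plate median or of vehicle wells; lower values mean less growth of the strain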
Conditions: S. cerevisiae deletion strains, growth OD

Measured: normalized growth

COc1ccc2c(c1)OC/C(=C\c1ccc(OC)c(O)c1)C2=O
inactive: locus YAL021C, strain ccr4, stronger effect = lower value 0.985 | locus YAL030W, strain snc1, stronger effect = lower value 0.935 | locus YBR171W, strain sec66, stronger effect = lower value 0.919 | locus YBR229C, strain ROT2, stronger effect = lower value 0.967 | locus YCR088W, strain abp1, stronger effect = lower value 0.954 | locus YDL005C, strain med2, stronger effect = lower value 0.984 | locus YDL040C, strain nat1, stronger effect = lower value 0.953 | locus YDL185W, strain tfp1, stronger effect = lower value 0.909 | locus YDR001C, strain nth1, stronger effect = lower value 0.953 | locus YDR069C, strain doa4, stronger effect = lower value 0.97 | locus YDR195W, strain ref2 1.11 | locus YDR335W, strain msn5, stronger effect = lower value 0.943 | locus YEL037C, strain rad23, stronger effect = lower value 0.954 | locus YEL061C, strain CIN8 (second series), stronger effect = lower value 0.935 | locus YER016W, strain bim1, stronger effect = lower value 0.949 | locus YER111C, strain swi4, stronger effect = lower value 0.964 | locus YFR010W, strain ubp6, stronger effect = lower value 0.944 | locus YGL167C, strain pmr1, stronger effect = lower value 0.947 | locus YHR079C, strain IRE1, stronger effect = lower value 0.968 | locus YJL092W, strain hpr5, stronger effect = lower value 0.94 | locus YJL115W, strain asf1, stronger effect = lower value 0.953 | locus YJL134W, strain LCB3, stronger effect = lower value 0.949 | locus YJL154C, strain vps35, stronger effect = lower value 0.969 | locus YJL168C, strain set2, stronger effect = lower value 0.948
0.262 (active) and 0.961 (inactive): locus YJL095W, strain BCK1, stronger effect = lower value
active: locus YAL013W, strain DEP1, stronger effect = lower value 0.72 | locus YAL026C, strain drs2, stronger effect = lower value 0.865 | locus YBL061C, strain skt5, stronger effect = lower value 0.905 | locus YBR009C, strain hhf1, stronger effect = lower value 0.781 | locus YBR021W, strain FUR4, stronger effect = lower value 0.796 | locus YBR023C, strain chs3, stronger effect = lower value 0.88 | locus YBR231C, strain swc5, stronger effect = lower value 0.8 | locus YBR279W, strain paf1, stronger effect = lower value 0.912 | locus YCL011C, strain gbp2, stronger effect = lower value 0.857 | locus YCL016C, strain dcc1, stronger effect = lower value 0.881 | locus YCL029C, strain bik1, stronger effect = lower value 0.772 | locus YCL069W, strain vba3, stronger effect = lower value 0.878 | locus YDL035C, strain GPR1, stronger effect = lower value 0.818 | locus YDL074C, strain BRE1, stronger effect = lower value 0.534 | locus YDL101C, strain DUN1, stronger effect = lower value 0.665 | locus YDL192W, strain arf1, stronger effect = lower value 0.748 | locus YDR101C, strain arx1, stronger effect = lower value 0.855 | locus YDR137W, strain rgp1, stronger effect = lower value 0.705 | locus YDR150W, strain NUM1, stronger effect = lower value 0.894 | locus YDR159W, strain sac3, stronger effect = lower value 0.8 | locus YDR162C, strain NBP2, stronger effect = lower value 0.475 | locus YDR297W, strain sur2, stronger effect = lower value 0.864 | locus YDR318W, strain mcm21, stronger effect = lower value 0.574 | locus YDR334W, strain swr1, stronger effect = lower value 0.894 | locus YDR388W, stronger effect = lower value 0.913 | locus YDR392W, strain spt3, stronger effect = lower value 0.206 | locus YDR502C, strain sam2, stronger effect = lower value 0.69 | locus YEL003W, strain gim4, stronger effect = lower value 0.806 | locus YEL061C, strain CIN8, stronger effect = lower value 0.623 | locus YER015W, strain faa2, stronger effect = lower value 0.874 | locus YER110C, stronger effect = lower value 0.79 | locus YER155C, strain BEM2 (second series), stronger effect = lower value 0.448 | locus YER155C, strain BEM2, stronger effect = lower value 0.301 | locus YER167W, strain BCK2, stronger effect = lower value 0.816 | locus YGL078C, strain dbp3, stronger effect = lower value 0.878 | locus YGL086W, strain mad1, stronger effect = lower value 0.517 | locus YGL173C, strain kem1, stronger effect = lower value 0.878 | locus YGL227W, strain vid30, stronger effect = lower value 0.813 | locus YGL240W, strain doc1, stronger effect = lower value 0.795 | locus YGL248W, strain PDE1, stronger effect = lower value 0.603 | locus YGL253W, strain hxk2, stronger effect = lower value 0.8 | locus YGR078C, strain PAC10, stronger effect = lower value 0.487 | locus YGR135W, strain pre9, stronger effect = lower value 0.684 | locus YGR229C, strain SMI1, stronger effect = lower value 0.386 | locus YGR252W, strain gcn5, stronger effect = lower value 0.545 | locus YHR013C, strain ard1, stronger effect = lower value 0.783 | locus YHR027C, strain rpn1, stronger effect = lower value 0.909 | locus YHR079C, strain IRE1 (second series), stronger effect = lower value 0.831 | locus YHR094C, strain hxt1, stronger effect = lower value 0.812 | locus YHR129C, strain ARP1, stronger effect = lower value 0.516 | locus YHR142W, strain chs7, stronger effect = lower value 0.727 | locus YHR200W, strain rpn10, stronger effect = lower value 0.864 | locus YIL066C, strain RNR3, stronger effect = lower value 0.665 | locus YIL073C, strain SPO22, stronger effect = lower value 0.631 | locus YIL125W, strain kgd1, stronger effect = lower value 0.916 | locus YIR030C, strain dcg1, stronger effect = lower value 0.854 | locus YJL095W, strain BCK1 (second series), stronger effect = lower value 0.899 | locus YJL129C, strain trk1, stronger effect = lower value 0.776 | locus YJL164C, strain tpk1, stronger effect = lower value 0.876 | locus YJL166W, strain qcr8, stronger effect = lower value 0.654 | locus YJL187C, strain SWE1 (second series), stronger effect = lower value 0.773 | locus YJR043C, strain POL32, stronger effect = lower value 0.731
0.399 (active) and 0.978 (inactive): locus YHR030C, strain SLT2, stronger effect = lower value
